From PubChem
Shown are actives, neighbours in structure and some others; about 3.1% of the full set was active somewhere.
3CLpro inhibitor: SARS-CoV 3CLpro protease inhibition. P0C6X7. recombinant SARS-CoV 3CLpro, quenched FRET peptide cleavage. inhibition, % at 6 µM. actives 0.14% (n = 290,000); in the data active = inhibition above about 12%
Mtb BioA inh: blocks M. tuberculosis BioA enzyme activity; AID 602481; purified M. tuberculosis BioA enzyme, plate reader; inhibition, % at 9.99 µM; actives 0.096% (n = 360,000); in the data active = inhibition above about 40%
FadD28 FP inh: M. tuberculosis FadD28 bisubstrate binding inhibition | actives 0.22% (n = 360,000) | FadD28 bisubstrate probe binding, fluorescence polarization | inhibition, % at 12.5 µM; in the data active = inhibition above about 8.5%, passing the limit was not always enough
GDH-TPI counter: GDH-TPI coupled enzyme inhibition counter-screen | actives 1.2% (n = 360,000) | AID 588335 | inhibition, % at 4.8 µM | GDH-TPI coupled enzyme counterscreen, NADH absorbance; in the data active = inhibition above about 30%
FBA Mtb inh: inhibitors of M. tuberculosis fructose-bisphosphate aldolase | P9WQA3 | purified M. tuberculosis FBA, fluorescence read-out | inhibition, % at 1 µM | actives 2.3% (n = 360,000); in the data active = inhibition above about 27%
Target sequence (P9WQA3 whole entry, looked up): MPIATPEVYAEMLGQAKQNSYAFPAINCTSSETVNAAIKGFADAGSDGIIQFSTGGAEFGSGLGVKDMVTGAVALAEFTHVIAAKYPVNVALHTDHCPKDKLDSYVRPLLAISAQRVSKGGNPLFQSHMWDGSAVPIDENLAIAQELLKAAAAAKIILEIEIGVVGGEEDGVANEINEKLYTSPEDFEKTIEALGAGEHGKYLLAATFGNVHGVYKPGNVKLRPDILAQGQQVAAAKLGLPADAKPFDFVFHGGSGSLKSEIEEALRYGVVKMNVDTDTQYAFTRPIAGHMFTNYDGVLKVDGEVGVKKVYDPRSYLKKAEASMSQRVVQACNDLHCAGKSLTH
Numbers stand for hits; i = inactive; nt = no result shown; + = active, no number.

SMILES | 3CLpro inhibitor | Mtb BioA inh | FadD28 FP inh | GDH-TPI counter | FBA Mtb inh
C[C@@H]1CN([C@H](C)CO)S(=O)(=O)c2ccc(C3=CCCCC3)cc2O[C@H]1CN(C)C(=O)CN(C)C | nt | i | nt | nt | nt
CC(C)C(=O)Nc1cccc(-c2nc3ccccc3o2)c1 | i | i | i | i | i
COCCNC(=O)c1cc2c(=O)n3cccc(C)c3nc2n(Cc2ccncc2)c1=N | i | i | i | i | +
COCCNC(=O)C[C@H]1CC[C@@H]2[C@H](COC[C@@H](O)CN2C(=O)Nc2ccc3c(c2)OCO3)O1 | nt | i | nt | nt | nt
CNC(=O)C[C@@H]1CC[C@H]2[C@@H](COC[C@H](O)CN2C(=O)Nc2ccc(Cl)c(Cl)c2)O1 | nt | i | nt | nt | nt
CC1(C)C=C(c2ccc(C=O)s2)CC(C)(C)N1 | i | i | i | 39.5 | i
CC(C)NC(=O)Nc1ccc2c(c1)CC(=O)N([C@H](C)CO)C[C@@H](C)[C@@H](CN(C)S(=O)(=O)c1ccccc1)O2 | nt | i | nt | nt | nt
CCOC(=O)C(=Cc1c[nH]c2ccc(S(=O)(=O)N(C)C)cc12)C(=O)OCC | i | i | i | 41 | i
C[C@@H]1CN([C@H](C)CO)C(=O)Cc2cc(NC(=O)Nc3cccc4ccccc34)ccc2O[C@@H]1CN(C)C(=O)Nc1ccc2c(c1)OCO2 | nt | i | nt | nt | nt
COc1ccc(S(=O)(=O)N(C)C[C@@H]2Oc3ccc(NC(=O)NC(C)C)cc3C(=O)N([C@H](C)CO)C[C@@H]2C)cc1 | nt | i | nt | nt | nt
COc1ccccc1/C=C(\NC(=O)c1ccc(OC)c(OC)c1)C(=O)Nc1cccc([N+](=O)[O-])c1 | i | nt | i | 32.4 | i
Nc1c(C(=O)OC2CCCCC2)c2nc3ccccc3nc2n1CC1CCCO1 (configuration not stated) | i | i | i | i | 149.2
Cc1c(C(=O)N2CCC(C)CC2)sc2ncnc(N(C)c3ccccc3)c12 | i | nt | i | 35 | i
COc1ccc(OC)c(/C=C/c2nc3ccccc3[nH]c2=O)c1 | i | i | i | i | i
CNc1cc(C)c(C#N)c2nc3ccccc3n12 | i | i | i | i | +
C=CCNc1oc(-c2cccc3ccccc23)nc1C#N | i | i | i | i | +
COc1ccc(-c2cc(C(=O)N3CCN(c4ccccn4)CC3)c3ccccc3n2)cc1 | i | i | i | i | i
COc1ccccc1/C=C/C=N/NC(=O)c1cc(-c2ccc(C)o2)[nH]n1 | i | nt | i | 44 | i
CCCC1(C)Nc2ccccc2-c2nc3ccccc3n21 (configuration not stated) | i | i | i | i | 179
O=C(C[C@@H]1CC[C@@H]2[C@H](COC[C@H](O)CN2Cc2ccc(C(F)(F)F)cc2)O1)NCCc1ccccc1 | nt | i | nt | nt | nt
COc1ccc(-c2cc(C(=O)N3CCCC3)c3ccccc3n2)cc1 | i | i | i | i | 148
COc1ccc(S(=O)(=O)N(C)C[C@H]2Oc3c(NS(=O)(=O)c4ccc(Cl)cc4)cccc3C(=O)N([C@H](C)CO)C[C@H]2C)cc1 | nt | i | nt | nt | nt
Cc1nc2c([nH]c3ccccc32)c(=O)n1N | i | i | i | i | i
O=C(/C=C/c1ccco1)Nc1ccc2c(c1)OCO2 | i | nt | i | 33 | i
COc1ccc(-c2nc(C#N)c(NCc3ccco3)o2)cc1 | i | i | i | i | 117
SMILES | 3CLpro inhibitor | Mtb BioA inh | FadD28 FP inh | GDH-TPI counter | FBA Mtb inh
CCOc1cc(/C=N/n2c(C)nnc2C)ccc1O | i | i | i | 40 | i
COc1ccc2c(ccc[n+]2CC(=O)c2ccc(C)cc2)c1 | i | i | i | i | 31.2
CO[C@@H]1CN(C)C(=O)c2ccc(NC(C)=O)cc2OC[C@H](C)N(Cc2cc(F)ccc2F)C[C@@H]1C | nt | i | nt | nt | nt
O=C(Nc1cccc(-c2cn3cccnc3n2)c1)c1cccs1 | i | i | i | i | 170.2
N#Cc1c(C(F)(F)F)cc(-c2ccc(F)cc2)[nH]c1=O | i | nt | i | i | 142
Cc1c(CCC(=O)NCC(=O)O)c(=O)oc2cc3occ(-c4ccccc4)c3cc12 | i | i | nt | i | i
c1ccc2nc(-c3nc4ccccc4[nH]3)ccc2c1 | i | i | i | 35.6 | i
CCCC(NC(=O)COc1cc2c(c3oc(=O)c(C)c(C)c13)CCC(C)(C)O2)C(=O)O (configuration not stated) | i | i | i | i | +
C[C@H]1CCCCO[C@H](CN(C)CC2CCCCC2)[C@@H](C)CN([C@@H](C)CO)C(=O)c2cc(NS(=O)(=O)c3cccs3)ccc2O1 | nt | i | nt | nt | nt
CCOc1ccc(-n2c(C)nc3cc(C(=O)NCC4CCCO4)ccc32)cc1 (configuration not stated) | i | i | i | i | i
CC(C)Cn1cc(C(=O)N2CCC3(CC2)OCCO3)c2c3ccccc3n(C)c2c1=O | i | i | i | i | 37
COc1ccc(CCn2c(=N)c(C(=O)NCC3CCCO3)cc3c(=O)n4ccccc4nc32)cc1OC (configuration not stated) | i | nt | i | i | i
C[C@@H](NC(=O)C[C@@H]1C=C[C@H](NS(=O)(=O)c2cccc(F)c2)[C@H](CO)O1)c1ccccc1 | nt | i | nt | nt | nt
O=C(O)c1ccc(CNc2ccccc2C(=O)O)cc1 | i | i | i | i | i
Cc1ccc(S(=O)(=O)Nc2ccc3c(c2)C(=O)N([C@H](C)CO)C[C@@H](C)[C@H](CN(C)S(=O)(=O)c2ccccc2)O3)cc1 | nt | i | nt | nt | nt
CC(NC(=O)c1cc2c(=O)n3ccccc3nc2n(CC2CCCO2)c1=N)c1ccccc1 (configuration not stated) | i | i | i | i | +
O=C(c1cccc(Br)c1)N1CCCc2ccccc21 | i | i | i | i | i
CC(C)CNC(=O)/C=C/C=C/c1ccc2c(c1)OCO2 | nt | i | i | 38.9 | i
O=C(O)CCC(=O)Nc1ccc(-c2nnc(-c3ccco3)o2)cc1 | i | i | i | i | 141
N#C/C(=C(/O)c1cccs1)c1nc2ccccc2[nH]1 | i | i | i | 39.1 | i
CCn1c(NCCCO)nc2c(c1=O)C(C)(CC)Cc1ccccc1-2 (configuration not stated) | i | nt | i | i | 155
COc1ccc(S(=O)(=O)Nc2cccc3c2O[C@H](CN(C)C(=O)Nc2ccc(F)cc2)[C@H](C)CN([C@H](C)CO)C3=O)cc1 | nt | i | nt | nt | nt
C[C@@H]1CN([C@H](C)CO)C(=O)c2cccc(N(C)C)c2O[C@H]1CN(C)Cc1ccc(Cl)c(Cl)c1 | nt | i | nt | nt | nt
COP(=O)(OC)c1nc(-c2cccc3ccccc23)oc1NCc1ccccc1 | i | i | i | i | 192
COc1ccc(C2=NN(C(=O)c3cccs3)C(c3ccccc3OC)C2)cc1OC (configuration not stated) | i | i | i | 34 | i
COc1ccc(S(=O)(=O)N(C)C[C@@H]2Oc3c(NS(=O)(=O)c4ccc(Cl)cc4)cccc3C(=O)N([C@@H](C)CO)C[C@H]2C)cc1 | nt | i | nt | nt | nt
Cc1cc(C(=O)OCCO)c(C#N)c(N)n1 | i | i | i | i | 143
COc1ccc(Cn2c(O)c(/C=N/NC(=O)c3ccccc3O)c(=O)[nH]c2=O)cc1 | i | nt | 17 | i | i
Cc1ccc(S(=O)(=O)N[C@H]2C=C[C@@H](CC(=O)N3CCN(c4ccccc4)CC3)O[C@@H]2CO)cc1 | nt | i | nt | nt | nt
Cc1cc2nc(-c3ccc(NC(=O)C(C)C)cc3)oc2cc1C | i | nt | i | i | 138
